# Experimental data taken from PubChem BioAssay AID977622 (Broad Institute, 2014).
# Fewer than 10 of roughly 1,900 compounds were called active. Roughly 39% stayed inconclusive and do not appear here.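 Rule for the calls: active = Green signal of the normal strain falls at least twice as much as red signal of the resistant mutant, with overall culture growth loss under a set limit; inconclusive = no clear call, values can overlap the other calls; inactive = the rest.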 These entries were drawn from the full list.
# How the values were obtained:
# [1] = growth inhibition of wild-type GFP E. coli, dose response, h38 mutant RFP, cherry-pick (AID 977622); settings: activity change: E. coli mixed culture, total growth OD600 at 50 uM, at 50 µM
# [2] = system: E. coli h38 humanized mutant ribosome RFP fluorescence, mixed culture, 24 h; experiment: as above; settings: h38 mutant RFP at 50 uM; at 50 µM
structure (smiles),measurement,setting,value
C[C@H]1CN([C@@H](C)CO)C(=O)CCCn2nncc2CO[C@@H]1CN(C)Cc1ccccc1C(F)(F)F,activity change,[1],-28.1%
same,outcome,[1],inactive
same,activity change,[2],-45.2%
Cn1nc(C(=O)Nc2cccc(S(=O)(=O)N3CCCCC3)c2)c2ccccc2c1=O,activity change,[1],-5.66%
same,outcome,[1],inactive
same,activity change,[2],-3.97%
O=S1(=O)N[C@H](Cc2ccccc2)COc2cc(N3CCSCC3)ccc21,activity change,[1],-14.3%
same,outcome,[1],inactive
same,activity change,[2],12%
CN(CCOc1ccccc1)S(=O)(=O)c1ccccc1C#N,activity change,[1],-20.9%
same,outcome,[1],inactive
CN(C)S(=O)(=O)c1cccc(C(=O)OCC(=O)c2ccc3c(c2)NC(=O)CO3)c1,activity change,[1],-6.04%
same,outcome,[1],inactive
O=C(COC(=O)C1CC2C=CC1C2)Nc1ccc([N+](=O)[O-])cc1 (configuration not stated),activity change,[1],-15.1%
same,outcome,[1],inactive
same,activity change,[2],-8.7%
C[C@@H]1CN([C@@H](C)CO)C(=O)CCCn2nncc2CO[C@H]1CN(C)C(=O)Nc1cccc(C(F)(F)F)c1,activity change,[1],-2.42%
same,outcome,[1],inactive
same,activity change,[2],-7.01%
Fc1cccc(Cc2c(-c3ccco3)nc3c4ccccc4ccn23)c1,activity change,[1],3.21%
same,outcome,[1],inactive
same,activity change,[2],15.9%
O=C(c1ccccc1)C1Oc2ccccc2C2CC(c3cccs3)=NN12 (configuration not stated),activity change,[1],-7.77%
same,outcome,[1],inactive
same,activity change,[2],46.5%
C=CCSc1cc(C)nc2c(-c3ccccc3)c(C)nn12,activity change,[1],-4.42%
same,outcome,[1],inactive
same,activity change,[2],-3.25%
Cc1cc(C)c(OCC(=O)OCC(=O)N2CCc3ccccc3C2)c(C)c1,activity change,[1],-18.4%
same,outcome,[1],inactive
same,activity change,[2],-19.1%
Cc1noc(C)c1NC(=O)Nc1ccc2c(c1)C(=O)N([C@H](C)CO)C[C@H](C)[C@H](CN(C)C(=O)Nc1ccc3c(c1)OCO3)OCCCC[C@@H](C)O2,activity change,[1],-29.4%
same,outcome,[1],inactive
same,activity change,[2],-22.3%
COc1ccccc1NC(=O)CSc1nccn1Cc1ccc(F)cc1,activity change,[1],-34.2%
same,outcome,[1],inactive
same,activity change,[2],-43.9%
COc1cc2ccccc2cc1C(=O)NCC(c1cccs1)N(C)C (configuration not stated),activity change,[1],-20.3%
same,outcome,[1],inactive
same,activity change,[2],10.8%
COc1cccc(NC(=O)N(C)C[C@H]2Oc3ncc(C#Cc4cccnc4)cc3C(=O)N([C@H](C)CO)C[C@H]2C)c1,activity change,[1],-8.41%
same,outcome,[1],inactive
same,activity change,[2],-2.54%
O=C(O)CC(CC(=O)Nc1ccc(Oc2ccccc2)cc1)c1ccccc1 (configuration not stated),activity change,[1],-38.6%
same,outcome,[1],inactive
same,activity change,[2],-21.4%
Cc1onc(-c2ccccc2Cl)c1C(=O)N1CCN(Cc2ccc3c(c2)OCO3)CC1,activity change,[1],-18.8%
same,outcome,[1],inactive
same,activity change,[2],-29.8%
Cc1cc(C)nc(SCCC(=O)Nc2ccccc2Cl)n1,outcome,[1],inactive
same,activity change,[2],4.04%
C=CCNc1ccc2c(c1)OC[C@H](CC(C)C)NS2(=O)=O,activity change,[1],-16.5%
same,outcome,[1],inactive
same,activity change,[2],-12.1%
CCCCCCCNC(=O)c1ccc(N2CCC3(CC2)OCCO3)c([N+](=O)[O-])c1,activity change,[1],-71.7%
same,outcome,[1],inactive
same,activity change,[2],33.2%
CCn1nc(C)cc1C(=O)N1CCCC(C(=O)c2ccc3ccccc3c2)C1 (configuration not stated),activity change,[1],-3.63%
same,outcome,[1],inactive
same,activity change,[2],3.47%
CSc1ccccc1C(=O)NCCc1ccc(S(=O)(=O)N2CCCCC2)cc1,activity change,[1],-6.73%
same,outcome,[1],inactive
CCOc1ncccc1C(=O)OCC(=O)NCCCc1ccccc1,activity change,[1],-34.2%
same,outcome,[1],inactive
same,activity change,[2],13.1%
Cn1cc(CN2CCCC(C(=O)Nc3cccc(-c4cc5ccccc5[nH]4)c3)C2)cn1 (configuration not stated),activity change,[1],-25.9%
same,outcome,[1],inactive
same,activity change,[2],-29%
COc1ccccc1CC(=O)NCCCc1ccccc1,activity change,[1],0.195%
same,outcome,[1],inactive
same,activity change,[2],28.9%
CN1C(=O)c2cc(NC(=O)c3cccc(F)c3)ccc2OC[C@H]2O[C@@H](CC(=O)NCC3CCCCC3)CC[C@@H]21,activity change,[1],-45.8%
same,outcome,[1],inactive
same,activity change,[2],-19.3%
C[C@H](CO)N1C[C@H](C)[C@H](CN(C)C(=O)Nc2ccc(F)cc2)Oc2c(NC(=O)Nc3ccccc3)cccc2C1=O,activity change,[1],-24.1%
same,outcome,[1],inactive
same,activity change,[2],16.4%
O=C(Nc1c(S(=O)(=O)c2ccc(Cl)cc2)csc1Br)c1ccccc1Cl,activity change,[1],9.68%
same,outcome,[1],inactive
same,activity change,[2],8.46%
O=C(CCc1nc2ccccc2s1)OCC(=O)c1ccccc1,activity change,[1],6.3%
same,outcome,[1],inactive
same,activity change,[2],-0.655%
Cc1ccc2nc(N(CCN(C)C)C(=O)C3CCN(S(=O)(=O)c4cccs4)CC3)sc2c1,activity change,[1],-21.5%
same,outcome,[1],inactive
Cc1cccc(-c2ccc([C@@H]3[C@@H](CO)N4CCCCN(S(=O)(=O)c5ccccc5C)C[C@@H]34)cc2)c1,activity change,[1],-8.54%
same,outcome,[1],inactive
same,activity change,[2],21%
COc1ccc(C#Cc2ccc([C@H]3[C@@H](CO)N4CCCCN(C(=O)Nc5cccc(F)c5)C[C@H]34)cc2)cc1,activity change,[1],-17.6%
same,outcome,[1],inactive
same,activity change,[2],73.7%
Cc1cc(C)n(CC(O)COc2ccc3ccccc3c2)n1 (configuration not stated),activity change,[1],4.91%
same,outcome,[1],inactive
same,activity change,[2],10.9%
N#Cc1nc(COc2cccc(Cl)c2)oc1N1CCCC1,activity change,[1],-6.55%
same,outcome,[1],inactive
COc1ccc(CC(=O)NCc2csc(-c3cccs3)n2)cc1OC,activity change,[1],-8.86%
same,outcome,[1],inactive
same,activity change,[2],-8.02%
Cc1ccc(-n2c(SCC(N)=O)nnc2-c2cnccn2)cc1,activity change,[1],-6.07%
same,outcome,[1],inactive
same,activity change,[2],-24.8%
COc1ccc(C)c2sc(N(CCN(C)C)C(=O)c3ccc(S(=O)(=O)N(C)c4ccccc4)cc3)nc12,activity change,[1],-16.8%
same,outcome,[1],inactive
same,activity change,[2],11%
CCCc1nc2ccc(Br)cn2c1Cc1cccc(Cl)c1,activity change,[1],-8.44%
same,outcome,[1],inactive
same,activity change,[2],4.58%
CS(=O)(=O)c1ccc(Cl)c(NC(=O)COC(=O)c2c(Cl)cccc2Cl)c1,activity change,[1],-7.03%
same,outcome,[1],inactive
same,activity change,[2],-3.81%
COc1ccc(Cc2c(-c3cccc(Cl)c3)nc3ccc(Cl)cn23)c(C)c1,activity change,[1],-9.93%
same,outcome,[1],inactive
same,activity change,[2],1.24%
OC1CCN(c2c3c(nc4cc(-c5cccc(F)c5)nn24)CCCC3)CC1,activity change,[1],-19%
same,outcome,[1],inactive
same,activity change,[2],-5.04%
CN(Cc1ccccc1NS(=O)(=O)c1ccc(Cl)cc1)C1CCCCC1,activity change,[1],4.68%
same,outcome,[1],inactive
same,activity change,[2],25.7%
O=C1c2ccccc2CSc2c(O)cccc21,activity change,[1],-41.7%
same,outcome,[1],inactive
same,activity change,[2],-51.2%
CCN(CC)CCNC(=O)c1cc2cc3ccc(OC)cc3nc2o1,activity change,[1],-17.2%
same,outcome,[1],inactive
same,activity change,[2],-1.99%
C[C@H](CO)N1C[C@H](C)[C@@H](CN(C)C(=O)CCCN(C)C)OCCCC[C@H](C)Oc2ccc(NC(=O)Nc3cccc4ccccc34)cc2C1=O,activity change,[1],1.54%
same,outcome,[1],inactive
same,activity change,[2],-2.48%
COc1ccccc1NC(=O)COC(=O)Cc1c[nH]c2ccccc12,activity change,[1],-29.2%
same,outcome,[1],inactive
same,activity change,[2],-34.7%
NC(=O)c1ccsc1NC(=O)COC(=O)Cc1ccc(F)cc1,activity change,[1],-13.5%
same,outcome,[1],inactive
same,activity change,[2],-23.2%
COc1cccc(C(=O)Nc2nnc(S(=O)(=O)N(C)Cc3ccccc3)s2)c1,activity change,[1],-30.6%
same,outcome,[1],inactive
same,activity change,[2],-13.1%
Cc1noc(C)c1NC(=O)Nc1ccc2c(c1)C(=O)N([C@H](C)CO)C[C@@H](C)[C@@H](CN(C)C(=O)Nc1ccc3c(c1)OCO3)OCCCC[C@@H](C)O2,activity change,[1],-6.3%
same,outcome,[1],inactive
same,activity change,[2],-16.3%
CC(NC(=O)c1c(N)[nH]c(C(=O)c2ccccc2)c1-c1ccccc1Br)c1cccc2ccccc12 (configuration not stated),activity change,[1],-15.6%
same,outcome,[1],inactive
same,activity change,[2],41.2%
COC(=O)CN1C(=S)N(c2ccc(F)cc2)C(=O)C1CC(=O)Nc1ccc(F)cc1 (configuration not stated),activity change,[1],-1.47%
same,outcome,[1],inactive
same,activity change,[2],-5.83%
COc1cc(OC)cc(C(=O)N[C@H](C(=O)OCC(=O)Nc2ccc(F)c(F)c2F)C(C)C)c1,activity change,[1],-1.83%
same,outcome,[1],inactive
same,activity change,[2],-9.06%
O=C(NCc1ccccc1)c1ccc(-c2cn[nH]c2)c2ccoc12,activity change,[1],-21.8%
same,outcome,[1],inactive
same,activity change,[2],-23.8%
CCC(=O)Nc1nc2c(OC)ccc(OC)c2s1,outcome,[1],inactive
same,activity change,[2],-14.1%
O=C(Nc1cccc(Cl)c1)N1C[C@@H]2[C@H](c3ccccc31)[C@@H](CO)N2C(=O)c1cccnc1,activity change,[1],7.11%
same,outcome,[1],inactive
same,activity change,[2],2.16%
c1ccc(SCc2nc3ccccc3s2)nc1,activity change,[1],-3.53%
same,outcome,[1],inactive
same,activity change,[2],8.07%
Cc1ccc(NS(=O)(=O)c2ccc3c(c2)CCC(=O)N3)cc1C,activity change,[1],-8.95%
same,outcome,[1],inactive
same,activity change,[2],-10.9%
O=C(Nc1cccc(F)c1)N1C[C@@H]2[C@H](c3ccccc31)[C@H](CO)N2C(=O)Cc1ccccn1,activity change,[1],4.66%
same,outcome,[1],inactive
same,activity change,[2],-3.32%
COc1ccc(-c2cc(C(=O)Nc3ccc(C(N)=O)cc3)c3ccccc3n2)cc1OC,activity change,[1],8%
same,outcome,[1],inactive
same,activity change,[2],-4.25%
N#Cc1ccc(-c2ccc(C3[C@H]4CNC[C@@H]3N4S(=O)(=O)c3ccc(-c4ccccc4)cc3)cc2)cc1 (some centres not stated),activity change,[1],-54.5%
same,outcome,[1],inactive
same,activity change,[2],244%
Nc1ccc(C(=O)OCCCc2nc3cc4ccccc4cc3[nH]2)cc1,activity change,[1],3.79%
same,outcome,[1],inactive
same,activity change,[2],0.364%
O=C(NCc1nc2ccccc2[nH]1)c1ccc(S(=O)(=O)N2CCCC2)cc1,activity change,[1],-24.9%
same,outcome,[1],inactive
same,activity change,[2],2.82%
CC[n+]1c(C)cc2c(sc3ccccc32)c1C,activity change,[1],-0.26%
same,outcome,[1],inactive
same,activity change,[2],-7%
COc1ccccc1NC(=O)CSc1ncc(CO)n1Cc1ccc(F)cc1,activity change,[1],-27.8%
same,outcome,[1],inactive
same,activity change,[2],-17.1%
CSc1ccc(CN(C)C(=O)C(c2ccccc2)c2ccccc2)cc1,activity change,[1],-21.9%
same,outcome,[1],inactive
same,activity change,[2],-20.3%
O=C(Nc1ccc(C(=O)Nc2ccccc2Cl)cc1)c1cccnc1,activity change,[1],-26.4%
same,outcome,[1],inactive
same,activity change,[2],-26%
COC(=O)c1ccc(CCc2cc(O)c(Br)cc2O)cc1,activity change,[1],-52.8%
same,outcome,[1],inactive
same,activity change,[2],27.3%
O=C(Nc1ccc(C(=O)c2ccccc2)cc1)c1ccccc1,activity change,[1],-40.2%
same,outcome,[1],inactive
same,activity change,[2],-22.1%
OC[C@H]1[C@H](c2ccc(-c3ccc(F)cc3)cc2)[C@@H]2CN(Cc3ccncc3)CCCCN12,activity change,[1],-3.55%
same,outcome,[1],inactive
same,activity change,[2],-17.5%
O=C(NCCCn1ccnc1)c1sc2cc([N+](=O)[O-])ccc2c1Cl,activity change,[1],-6%
same,outcome,[1],inactive
same,activity change,[2],-1.75%
CCC1(CC)NC(=O)N(CC(=O)N2N=C(c3ccc(Cl)cc3)CC2c2ccco2)C1=O (configuration not stated),activity change,[1],-19.3%
same,outcome,[1],inactive
same,activity change,[2],-38.4%
O=C(COc1cccc2c1CCN(Cc1ccccc1F)C2=O)N1CCCCC1,activity change,[1],-32.1%
same,outcome,[1],inactive
O=C(Nc1cccc(S(=O)(=O)c2cccc(NC(=O)C3CC3)c2)c1)C1CC1,activity change,[1],-38.1%
same,outcome,[1],inactive
same,activity change,[2],4.96%
O=S(=O)(Cc1ccccc1)N1CCCCN2[C@@H](CO)[C@@H](c3ccc(-c4cccnc4)cc3)[C@@H]2C1,activity change,[1],-6.81%
same,outcome,[1],inactive
same,activity change,[2],16.2%
Cc1noc(C)c1NC(=O)Nc1ccc2c(c1)C(=O)N([C@@H](C)CO)C[C@@H](C)[C@@H](CN(C)C(=O)Nc1ccc3c(c1)OCO3)OCCCC[C@@H](C)O2,activity change,[1],-2.53%
same,outcome,[1],inactive
same,activity change,[2],20.3%
